In all, about 68,000 sequences were measured (“fluorescence intensity (a.u.)”: median about 9,100, highest 2% from about 16,000 on). Many of the other results were omitted from the sample, so the highest values are more common in it than they were.

OsWRKY34, sequence (Q0JBA9 entry or part of it): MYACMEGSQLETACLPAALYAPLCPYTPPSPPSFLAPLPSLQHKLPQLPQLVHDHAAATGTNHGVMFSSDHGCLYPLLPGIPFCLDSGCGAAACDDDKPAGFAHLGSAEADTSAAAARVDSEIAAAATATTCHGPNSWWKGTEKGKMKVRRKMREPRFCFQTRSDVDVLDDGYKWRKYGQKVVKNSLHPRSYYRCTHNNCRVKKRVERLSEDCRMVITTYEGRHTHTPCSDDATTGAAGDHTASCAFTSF

This test has as its target OsWRKY34 (Oryza sativa, UniProt Q0JBA9 1-250). In words: protein-binding microarray (RPBM); PBS, 2% BSA, 51.3 ng/ul salmon testes DNA, 50 uM zinc acetate, 200 nM TF, 25 C, 1 h; high values mean tight binding. Particulars: protein: recombinant; tags: N-terminal polyhistidine and DsRed monomer fusion (pET32a); label: CyDye5-dUTP incorporated in the synthesized complementary strand; 3' TTTTT single-stranded linker to array surface; dsDNA, one strand shown. The method in brief:
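An Axon 4000B scanner gave the binding signal as per-feature fluorescence intensity in arbitrary units. This followed washing of a custom Agilent array that had been incubated for 1 h at 25 °C with 200 nM protein in PBS, 2% BSA, salmon testes DNA and 50 µM zinc acetate. The proteins were transcription factors fused at the N-terminus to polyhistidine and DsRed, expressed in E. coli BL21-CodonPlus and purified on Ni–NTA.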
Take “TGGTTTTGGCAGCTGCTGTGTGCACTTGTGGGTTTTTTCTCGGAGTCACCTAGTGCAG”: the binding signal is 8960 fluorescence intensity (a.u.).
For the sequence “CCCTCCGTATTTTAATGTATGACGCCGTTGACTTTTTGACCGGAGTCACCTAGTGCAG”, the binding signal was 26800 fluorescence intensity (a.u.).
Consider “AGTTTCAGAACTCACCTCTTTATTAATACATTTAGTTGTTCGGAGTCACCTAGTGCAG”, for which the binding signal is 8850 fluorescence intensity (a.u.).
Turning to “CCGCACAATCCGCGCCGCCATCAGTTCGCTCTCGCCACCACGGAGTCACCTAGTGCAG”, the binding signal is 9020 fluorescence intensity (a.u.).
Under “GTTTGATTTGGTGAGGCGGGCGGTGTGCGCGTGGTGGTCTCGGAGTCACCTAGTGCAG” stands 8680 fluorescence intensity (a.u.); under “ATTCCGTTAGCATTTGTCCTGCCATGGCCTATTCTGCCAGCGGAGTCACCTAGTGCAG”, 10400 fluorescence intensity (a.u.); under “ATCCGTTGCCCTCGCTCCTATAACTGCGTTGACATGTCGCCGGAGTCACCTAGTGCAG”, 9550 fluorescence intensity (a.u.).
Under “CGTTTTTTAATAGATGACGCCGTTGACTTTTTCTCACATGCGGAGTCACCTAGTGCAG” stands 31400 fluorescence intensity (a.u.).
As to “GTTGTCGGTGTGTGGGTGGTGATATATTTTTTTAACTGGTCGGAGTCACCTAGTGCAG”, the binding signal is 9020 fluorescence intensity (a.u.).
In the case of “AATGTTTGACGCCGTTGACTTTTTAGCACATGTTGACCGTCGGAGTCACCTAGTGCAG”, the binding signal was 42200 fluorescence intensity (a.u.).
The same measure for “TGGTTGTGTTCTTGTTGGCTTATACCTTTTTTATGTTTTGCGGAGTCACCTAGTGCAG”: 9260 fluorescence intensity (a.u.); for “CGGGGTTTCACTTGGTTTTAATTGTTCCTGTGCTGCGTCGCGGAGTCACCTAGTGCAG”: 18700 fluorescence intensity (a.u.).
Take “AGACCAAGCCATATCACCTTATGTAATTTCTTTATGTGCTCGGAGTCACCTAGTGCAG”: the binding signal is 9010 fluorescence intensity (a.u.).
As to “TGTGGGTATGGGGATGATTTTGTACCCGTGATAGGTGTGGCGGAGTCACCTAGTGCAG”, the binding signal is 13100 fluorescence intensity (a.u.).
As for “CGGTGGTGGTGGATGCTGGCGCTGGCGGTGGGCGCGAGCTCGGAGTCACCTAGTGCAG”, the binding signal is 10100 fluorescence intensity (a.u.).
Turning to “ATATGCTGTCTTTTACTTGACTTGTAGTGCAACCTTCCACCGGAGTCACCTAGTGCAG”, the binding signal is 12100 fluorescence intensity (a.u.).
For “ATACCACCTTATATACTTTGCCAAAACCACCTTTTCCAAGCGGAGTCACCTAGTGCAG”, the binding signal was 9040 fluorescence intensity (a.u.).
For “AGATTCGTGTAGACCCATTGTCTGGCAGCGGCGATCGTCCCGGAGTCACCTAGTGCAG”, the binding signal is 8040 fluorescence intensity (a.u.).
Consider “CGTTCGCGTTTCGGTTTGACCGCGCGTCTCGCCTAGATTTCGGAGTCACCTAGTGCAG”, for which the binding signal was 8650 fluorescence intensity (a.u.).
For the sequence “ATTATGCATTTATTTTATTTGAAACTTTAATGCTTTTTTTCGGAGTCACCTAGTGCAG”, the binding signal is 8110 fluorescence intensity (a.u.).
Regarding “GGAGGTGGTGGCGCTGCCTCGGGGCCCCTCGCCTGGGAGGCGGAGTCACCTAGTGCAG”, the binding signal was 9800 fluorescence intensity (a.u.).
Consider “TTCGGGCATACGCCACCCCGCCTTGTCATCCACCGCGCCCCGGAGTCACCTAGTGCAG”, for which the binding signal was 8470 fluorescence intensity (a.u.).
As to “ACGCCCGCTTGATCCGCCTGCTGCGCGCGCGCGAGTTTTTCGGAGTCACCTAGTGCAG”, the binding signal is 9160 fluorescence intensity (a.u.).
On to “TCTCCTTGATTCCCGCTTCTCACACGCATTATTTGTTTCACGGAGTCACCTAGTGCAG”, for which the binding signal is 18500 fluorescence intensity (a.u.).
Take “TATGTTCATTTCCTTATTTGCCTCTCGTCATGTCTCTTGACGGAGTCACCTAGTGCAG”: the binding signal was 10200 fluorescence intensity (a.u.).
Under “CTCATCCGAGTGGGTGGGCGGGGAGAGATCTAGGGCTTGCCGGAGTCACCTAGTGCAG” stands 11700 fluorescence intensity (a.u.); under “TTCGCCGTGTTACTGTAGCTCAAATCTCTAGCTTCCCCAACGGAGTCACCTAGTGCAG”, 9240 fluorescence intensity (a.u.).
As to “GGGTTGATTTTGCTTCCTGCATCCCAGCGACATCGCCCAACGGAGTCACCTAGTGCAG”, the binding signal was 11500 fluorescence intensity (a.u.).
As to “CGTGGGGTGGGATCGGAAGCAGTGGAGTTGTTTTTATTATCGGAGTCACCTAGTGCAG”, the binding signal was 16500 fluorescence intensity (a.u.).
For the sequence “GCGGCCGGCCGAGGGGTGGGAGCCGTCCGATCGCGGCGCGCGGAGTCACCTAGTGCAG”, the binding signal was 8550 fluorescence intensity (a.u.).
For the sequence “CTTTGTTGTTTTCTTCTGTTAGTGTCTGTATTATTCATTACGGAGTCACCTAGTGCAG”, the binding signal was 9880 fluorescence intensity (a.u.).
As to “CTGATTTGCGGGTTCCACATGGATTTTATTTTTTTGTTTCCGGAGTCACCTAGTGCAG”, the binding signal was 11400 fluorescence intensity (a.u.).
On to “ATTATACGTTAATGGCTTTCTCGTTTTGTATACGCTGATTCGGAGTCACCTAGTGCAG”, for which the binding signal was 9600 fluorescence intensity (a.u.).
Turning to “ACATTTTGACTTTTGCCAAAGTCAAACTGCTTTAAGTTTGCGGAGTCACCTAGTGCAG”, the binding signal is 11900 fluorescence intensity (a.u.).
Turning to “GGTTGTCGTCGTCGTCGTGGCCTACGCCTTCGCTGCTGCTCGGAGTCACCTAGTGCAG”, the binding signal was 10600 fluorescence intensity (a.u.).
Regarding “GGTGGGTAGTTTTCTGCGTTTTCTTTTGTATTTTTGGTTGCGGAGTCACCTAGTGCAG”, the binding signal is 11500 fluorescence intensity (a.u.).
Under “CTGCCGCGCTTCGTCGCCGCGCTCGCCCGTCTTTCGCTCTCGGAGTCACCTAGTGCAG” stands 8230 fluorescence intensity (a.u.); under “TTGTACACTTATGATTTCCTATTTTTGCATATGATTTTGTCGGAGTCACCTAGTGCAG”, 8050 fluorescence intensity (a.u.); under “AAAGTTTTTTGTCGTTGTTTGTTTTCCAGTATTTGCTTTTCGGAGTCACCTAGTGCAG”, 18000 fluorescence intensity (a.u.).
Turning to “GGAGGGCGGGCTGTTATATTCTTCACACCTTGCATGTAAGCGGAGTCACCTAGTGCAG”, the binding signal was 18700 fluorescence intensity (a.u.).
For the sequence “GTTTGACATGCAGACTTGATTCTATCACCTATAGCATCTGCGGAGTCACCTAGTGCAG”, the binding signal was 28100 fluorescence intensity (a.u.).
In the case of “CACCTTTTTTTAATTTTTTGGTTTCCAATTTTTATTTTTTCGGAGTCACCTAGTGCAG”, the binding signal was 10900 fluorescence intensity (a.u.).

The values above are taken from paper PMC7819943, “Rice protein-binding microarrays: a tool to detect cis-acting elements near promoter regions in rice”.
